Compounds with a hit are over-represented: about 6.2% of the library has one in this group of screens.
Marburg entry inh: qHTS for inhibitors of binding or entry into cells for Marburg Virus. Marburg virus pseudotyped entry inhibition, cell reporter. Potency, µM (titrated, usually from 37.8 µM), most hits filed as inhibitors. 300,000 compounds, 1.8% hits. AID 540276, 2011; calls by dose curve; tested in HEK293 cells
HCMV antiviral: qHTS Assay for inhibitors of the human cytomegalovirus (HCMV) | HFF cells, HCMV-luciferase reporter, 72 h; active compounds read low | 410,000 compounds, 4.5% hits | activity change, negative = inhibition, % at 57.5 µM; in the data active means activity change below about -60%; inconclusive means no clear call, values can overlap the other calls; inactive means above about -39%
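Two-dose cell screen: HFF monolayers treated with compounds and infected with luciferase-expressing HCMV at 1 PFU/cell, 72 h at 37C, then lysed for luciferase measurement.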
FMDV antiviral: High Throughput Screening for Foot and Mouth Disease Virus Antivirals; FMDV antiviral cell-based qHTS; Potency, µM (series often up to 57.9 µM), actives largely listed as inhibitors; 410,000 compounds, 1.2% hits; AID 1159524, 2015; calls by dose curve; tested in HEK293T cells; further: read-out not given here; nearly all actives have a fitted effect of over 45% in size
Lassa entry inh: qHTS for Inhibitors of binding or entry into cells for Lassa Virus; Lassa virus pseudotype entry inhibition, cell reporter; Potency, µM (top dose mostly 37.9 µM), hits mostly inhibitors; 300,000 compounds, 1.2% hits; calls by dose curve; tested in HEK293 cells; further: nearly all actives have a fitted effect of over 50% in size
Large screens that a line does not name were inactive.

Cn1c(SCC(=O)N2CCCc3ccccc32)nnc1-c1ccccc1	none (no result: FMDV antiviral)
COC1CC(C)C(OC)c2cc(O)cc(c2O)NC(=O)C(C)=CC=CC(C)C(OC(N)=O)C(C)=CC(C)C1OC (stereo unspecified)	Marburg entry inh 3.55µM, HCMV antiviral -99.2, FMDV antiviral 126µM, Lassa entry inh inconclusive
COc1ccc(-n2ccnc2SCC(=O)Nc2ccc3c(c2)OCO3)cc1	HCMV antiviral -74 (no result: Marburg entry inh)
Cc1occc1-c1nnc(SC(C)C(=O)Nc2ccccc2F)o1 (stereo unspecified)	Marburg entry inh inconclusive, Lassa entry inh 11.2µM
Cc1ccc(CN(CC(=O)N/N=C/c2ccccc2[N+](=O)[O-])S(=O)(=O)c2ccc(C)cc2)cc1	Marburg entry inh inconclusive, Lassa entry inh inconclusive
COC(=O)c1ccccc1OCCOCCOc1cccc2cccnc12	none
COc1ccccc1CN(C)C(=O)c1cc(C)nc2ccccc12	Marburg entry inh 11.2µM
CC(NS(=O)(=O)c1ccc(Br)cc1)C(=O)NCc1ccco1 (stereo unspecified)	HCMV antiviral -73
CCN(c1ccc(OC)cc1)S(=O)(=O)c1nnc(NC(=O)c2ccccc2Cl)s1	none (no result: Marburg entry inh)
Cc1ccc[n+](-c2nc([O-])sc2C=O)c1	none
CC(=O)OCC1(C)CN(c2ccccc2)NC1=O (stereo unspecified)	HCMV antiviral -62.1 (no result: Marburg entry inh, Lassa entry inh)
CCC1(OC(=O)CN(C)C)C(=O)OCc2c1cc1n(c2=O)Cc2cc3c(N)cccc3nc2-1 (stereo unspecified)	Marburg entry inh inconclusive, Lassa entry inh inconclusive (no result: HCMV antiviral)
CC1(C)COCN1S(=O)(=O)c1ccc(C(=O)Nc2nnc(-c3ccc(Cl)s3)o2)cc1	Marburg entry inh 6.31µM, FMDV antiviral inconclusive, Lassa entry inh inconclusive (no result: HCMV antiviral)
c1ccc(Nc2ccccn2)cc1	none
CCOc1c(Cl)cc(CNc2ccc(N3CCCC3)cc2)cc1OC	Marburg entry inh inconclusive, HCMV antiviral -65, Lassa entry inh inconclusive
COc1cc(C(=O)OCc2cc(=O)c(O)co2)ccc1OC(F)F	Marburg entry inh inconclusive
COc1ccc(NC(=O)CCNS(=O)(=O)c2ccc3c(c2)CC(C)N3C(=O)C2CC2)cc1 (stereo unspecified)	none (no result: Marburg entry inh, Lassa entry inh)
Cc1sc2ncnc(N3CCC(C(=O)N(C)CC(=O)Nc4ccc(Cl)c(C(F)(F)F)c4)CC3)c2c1C	Marburg entry inh inconclusive, HCMV antiviral inconclusive, FMDV antiviral inconclusive, Lassa entry inh 7.1µM
Cn1cnc2c(ncn2C2OC(CO)C(O)C2O)c1=S (stereo unspecified)	none
O=C(NCCO)c1cc2c([nH]c3ccccc32)c(-c2ccccc2)n1	none
COc1ccc(C(C(=O)NC(C)(C)C)n2c(-c3ccc(=O)[nH]c3)nc3ccccc32)cc1 (stereo unspecified)	HCMV antiviral -86.1 (no result: Marburg entry inh, Lassa entry inh)
CN(C)c1cccc(NC(=O)C2(C)CC2(Cl)Cl)c1 (stereo unspecified)	none
COc1ccccc1C1CC(=O)Oc2ccc(C(C)(C)C)cc21 (stereo unspecified)	none (no result: Marburg entry inh, Lassa entry inh)
CCOC(=O)c1sc(NC(=O)Nc2cccc(Cl)c2)cc1C	Marburg entry inh inconclusive, HCMV antiviral -95, Lassa entry inh inconclusive
CCC(NC(=O)c1cc(COc2cncc(Cl)c2)on1)c1ccc(C)cc1 (stereo unspecified)	Marburg entry inh inconclusive, HCMV antiviral -99.2
C/C(=N\Nc1nc2ccccc2[nH]1)c1ccc(N2CCOCC2)cc1	Marburg entry inh inconclusive, Lassa entry inh 10µM
COc1cc(NC(=O)Nc2cccc(-c3noc(C)n3)c2)cc(OC)c1OC	HCMV antiviral -77, FMDV antiviral inconclusive (no result: Marburg entry inh)
CCOc1ccc(/C=N/Nc2ccccn2)cc1OC	none
Cc1ccccc1C(=O)Nc1ccc(Br)c(C)n1	Marburg entry inh inconclusive
COc1ccccc1OCC(=O)NN=C(Cc1ccccc1)Cc1ccccc1	Marburg entry inh inconclusive, HCMV antiviral -62.9
CCN(CC(=O)Nc1ccc(NC(C)=O)cc1)C(=O)/C=C/c1cn(-c2ccccc2)nc1-c1cccs1	Lassa entry inh inconclusive
O=C(Nc1ccc(Br)cc1)c1cccc(N2C(=O)C3C4CCC(C4)C3C2=O)c1 (stereo unspecified)	Marburg entry inh inconclusive, HCMV antiviral -81.3, FMDV antiviral 39.8µM, Lassa entry inh inconclusive
CN1C/C(=C\c2ccc(N3CCOCC3)cc2)C(=O)/C(=C/c2ccc(N3CCOCC3)cc2)C1	Marburg entry inh inconclusive, HCMV antiviral inconclusive, FMDV antiviral inconclusive
CS(=O)(=O)c1cccc(C(=O)OCC(=O)NCc2cccs2)c1	none (no result: Marburg entry inh, Lassa entry inh)
O=C(Nc1ccc2ccccc2c1)c1cnccn1	Marburg entry inh inconclusive, Lassa entry inh inconclusive
CC1CCc2cc(F)ccc2N1C(=O)c1cc2nc(-c3ccco3)cc(C(F)(F)F)n2n1 (stereo unspecified)	FMDV antiviral inconclusive
